Experimental data reported in PubChem BioAssay (EPA / NIEHS).
Records with an inconclusive call do not appear. Calls of active or inactive are those of the source. Rule for the calls: active = hit-call score of the fitted dose curve at least 0.9, where 1 is the maximum; inconclusive = response in the unintended direction; inactive = score below 0.9.

How the values were obtained:
[1] = target: human Matrix Metalloproteinase-9 (MMP9), MMP9 (gene 4318) (UniProt P14780); assay: NVS_ENZ_hMMP9: NovaScreen (NVS) Enzymatic Assay for human Matrix Metalloproteinase-9 (MMP9) (AID 2283190);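 note: cell-free recombinant MMP9 protease activity read by fluorescent substrate signal; active means inhibition seen as loss of fluorescence signal versus DMSO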
Sequence of human Matrix Metalloproteinase-9 (MMP9), MMP9 (gene 4318) (P14780 whole entry, looked up): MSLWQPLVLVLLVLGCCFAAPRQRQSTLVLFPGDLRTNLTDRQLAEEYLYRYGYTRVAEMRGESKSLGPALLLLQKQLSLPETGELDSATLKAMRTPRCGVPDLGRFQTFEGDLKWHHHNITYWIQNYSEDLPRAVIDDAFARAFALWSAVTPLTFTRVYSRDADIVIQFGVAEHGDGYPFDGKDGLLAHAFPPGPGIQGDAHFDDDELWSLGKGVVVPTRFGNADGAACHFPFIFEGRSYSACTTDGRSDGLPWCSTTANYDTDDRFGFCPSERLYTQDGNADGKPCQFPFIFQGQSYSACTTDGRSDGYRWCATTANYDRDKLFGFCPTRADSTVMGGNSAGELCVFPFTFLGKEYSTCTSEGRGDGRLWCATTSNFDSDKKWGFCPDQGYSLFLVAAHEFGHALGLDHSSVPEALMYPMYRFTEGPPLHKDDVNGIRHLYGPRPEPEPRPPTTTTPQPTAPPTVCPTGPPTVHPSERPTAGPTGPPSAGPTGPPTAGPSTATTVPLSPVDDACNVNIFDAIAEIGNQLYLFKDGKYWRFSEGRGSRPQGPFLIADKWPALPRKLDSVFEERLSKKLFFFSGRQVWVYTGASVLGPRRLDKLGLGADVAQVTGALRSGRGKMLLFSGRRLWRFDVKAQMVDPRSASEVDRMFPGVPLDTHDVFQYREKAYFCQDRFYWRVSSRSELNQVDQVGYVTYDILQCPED
How it was run: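 Inhibition was scored as loss of fluorescence signal against DMSO controls. The recombinant protease was exposed to chemicals for 1 hour before reading; initial testing used 25 uM in duplicate.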

[2] = target: human FYN Proto-Oncogene, Src family Tyrosine Kinase (Fyn), FYN (gene 2534) (UniProt P06241); assay: NVS_ENZ_hFyn: NovaScreen (NVS) Enzymatic Assay for human FYN Proto-Oncogene, Src family Tyrosine Kinase (Fyn) (AID 2283161)
How it was run: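 Cell-free kinase activity read by fluorescence after mobility-shift separation of substrate and product, 1 h post-dose. Initial single concentration 25 uM in duplicate, then concentration-response follow-up; DMSO baseline.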

[3] = target: Glycogen synthase kinase-3 beta (Homo sapiens) (UniProt P49841); assay: NVS_ENZ_hGSK3b: NovaScreen (NVS) Enzymatic Assay for human Glycogen Synthase Kinase-3 beta (GSK3b) (AID 2283165)
Sequence of Glycogen synthase kinase-3 beta (Homo sapiens) (P49841 whole entry, looked up): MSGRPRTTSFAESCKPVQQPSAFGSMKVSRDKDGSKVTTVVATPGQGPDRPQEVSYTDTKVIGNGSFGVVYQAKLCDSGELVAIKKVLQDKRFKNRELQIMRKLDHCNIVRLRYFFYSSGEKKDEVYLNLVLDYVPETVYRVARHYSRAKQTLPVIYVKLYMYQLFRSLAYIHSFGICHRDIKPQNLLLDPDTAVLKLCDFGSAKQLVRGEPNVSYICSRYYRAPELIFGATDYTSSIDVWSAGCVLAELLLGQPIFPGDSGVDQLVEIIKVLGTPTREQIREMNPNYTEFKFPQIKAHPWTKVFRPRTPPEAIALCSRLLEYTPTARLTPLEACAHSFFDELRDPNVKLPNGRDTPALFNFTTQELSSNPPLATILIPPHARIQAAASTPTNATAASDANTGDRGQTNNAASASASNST
How it was run: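 Recombinant enzyme with specific fluorescent substrate, 1 h, product separated by electrophoretic mobility shift. Primary duplicate screen at 25 uM; actives (e.g. 30% inhibition) followed in singleton concentration-response to 50 uM. Signal loss fitted versus DMSO.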

[4] = target: human Fibroblast Growth Factor Receptor 1 (FGFR1), FGFR1 (gene 2260) (UniProt P11362); assay: NVS_ENZ_hFGFR1: NovaScreen (NVS) Enzymatic Assay for human Fibroblast Growth Factor Receptor 1 (FGFR1) (AID 2283159);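 for AC50: hits lower the signal so potencies describe inhibitors of the kinase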
Sequence of human Fibroblast Growth Factor Receptor 1 (FGFR1), FGFR1 (gene 2260) (P11362 whole entry, looked up): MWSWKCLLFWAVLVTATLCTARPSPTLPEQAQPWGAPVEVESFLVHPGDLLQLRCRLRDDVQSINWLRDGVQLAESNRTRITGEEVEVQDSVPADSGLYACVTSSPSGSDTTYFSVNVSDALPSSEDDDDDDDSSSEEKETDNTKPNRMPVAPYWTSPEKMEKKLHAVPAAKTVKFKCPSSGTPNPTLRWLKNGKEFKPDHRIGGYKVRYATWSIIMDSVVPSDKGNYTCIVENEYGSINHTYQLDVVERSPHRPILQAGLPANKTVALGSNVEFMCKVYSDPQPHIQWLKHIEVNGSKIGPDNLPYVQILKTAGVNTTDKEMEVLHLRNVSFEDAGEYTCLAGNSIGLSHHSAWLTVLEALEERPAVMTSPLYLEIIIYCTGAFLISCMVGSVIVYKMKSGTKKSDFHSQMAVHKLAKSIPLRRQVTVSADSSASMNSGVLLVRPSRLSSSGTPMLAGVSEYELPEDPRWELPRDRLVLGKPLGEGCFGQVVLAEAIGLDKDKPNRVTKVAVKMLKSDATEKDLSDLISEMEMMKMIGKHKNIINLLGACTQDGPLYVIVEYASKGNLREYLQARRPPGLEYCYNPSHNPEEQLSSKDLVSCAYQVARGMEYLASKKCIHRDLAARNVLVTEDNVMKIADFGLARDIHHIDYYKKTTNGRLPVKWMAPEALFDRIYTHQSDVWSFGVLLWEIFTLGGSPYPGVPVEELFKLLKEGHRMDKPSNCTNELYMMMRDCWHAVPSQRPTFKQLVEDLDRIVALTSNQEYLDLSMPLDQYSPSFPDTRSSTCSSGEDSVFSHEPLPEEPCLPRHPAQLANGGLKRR
How it was run: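 Cell-free recombinant kinase with fluorescent substrate, product separated by electrophoretic mobility shift; read 1 hour after dosing, loss of signal relative to DMSO. Initial screen in duplicate at 25 uM, actives followed in concentration series.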

[5] = target: human Matrix Metalloproteinase-7 (MMP7), MMP7 (gene 4316) (UniProt P09237); assay: NVS_ENZ_hMMP7: NovaScreen (NVS) Enzymatic Assay for human Matrix Metalloproteinase-7 (MMP7) (AID 2283183)
Sequence of human Matrix Metalloproteinase-7 (MMP7), MMP7 (gene 4316) (P09237 whole entry, looked up): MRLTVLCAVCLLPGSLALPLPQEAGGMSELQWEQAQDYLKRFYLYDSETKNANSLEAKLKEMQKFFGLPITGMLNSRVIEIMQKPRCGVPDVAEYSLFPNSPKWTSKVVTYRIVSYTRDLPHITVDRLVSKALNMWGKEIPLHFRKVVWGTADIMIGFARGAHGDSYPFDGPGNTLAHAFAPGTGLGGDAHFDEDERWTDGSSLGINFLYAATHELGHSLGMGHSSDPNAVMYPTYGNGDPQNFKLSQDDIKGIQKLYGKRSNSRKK
How it was run: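 Compounds first tested at 25 uM in duplicate, then at up to 50 uM in concentration series if active. Protease activity measured by fluorescence intensity 1 h after dosing, with fitting relative to DMSO.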

[6] = target: human Matrix Metalloproteinase-2 (MMP2), MMP2 (gene 4313) (UniProt P08253); assay: NVS_ENZ_hMMP2: NovaScreen (NVS) Enzymatic Assay for human Matrix Metalloproteinase-2 (MMP2) (AID 2283184)
Sequence of human Matrix Metalloproteinase-2 (MMP2), MMP2 (gene 4313) (P08253 whole entry, looked up): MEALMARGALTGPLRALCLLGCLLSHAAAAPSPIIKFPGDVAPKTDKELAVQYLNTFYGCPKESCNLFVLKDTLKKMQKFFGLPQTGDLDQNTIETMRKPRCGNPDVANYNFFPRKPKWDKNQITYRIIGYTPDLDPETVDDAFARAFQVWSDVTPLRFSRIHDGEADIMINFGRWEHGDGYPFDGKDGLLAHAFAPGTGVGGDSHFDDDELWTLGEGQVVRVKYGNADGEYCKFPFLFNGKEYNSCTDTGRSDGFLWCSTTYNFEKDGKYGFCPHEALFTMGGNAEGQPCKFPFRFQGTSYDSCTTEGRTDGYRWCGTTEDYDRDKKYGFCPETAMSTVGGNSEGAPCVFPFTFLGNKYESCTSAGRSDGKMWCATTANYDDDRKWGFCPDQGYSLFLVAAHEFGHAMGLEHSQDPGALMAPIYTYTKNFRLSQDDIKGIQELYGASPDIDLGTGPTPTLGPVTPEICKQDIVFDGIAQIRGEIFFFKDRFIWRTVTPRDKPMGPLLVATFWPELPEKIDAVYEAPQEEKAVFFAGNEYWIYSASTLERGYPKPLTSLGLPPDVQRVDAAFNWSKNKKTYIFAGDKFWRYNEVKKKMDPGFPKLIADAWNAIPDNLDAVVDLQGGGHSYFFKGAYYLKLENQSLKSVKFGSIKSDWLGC
How it was run: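 Compounds first screened in duplicate at a single 25 uM, with actives followed up in concentration series. Recombinant human MMP2 cleaves a fluorogenic substrate; fluorescence taken at 1 h, inhibition fitted relative to DMSO.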

[7] = target: human Phosphodiesterase 4A1 (PDE4A1), PDE4A (gene 5141) (UniProt P27815); assay: NVS_ENZ_hPDE4A1: NovaScreen (NVS) Enzymatic Assay for human Phosphodiesterase 4A1 (PDE4A1) (AID 2283191)
How it was run: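 Fluorescent substrate turnover by recombinant PDE4A1 read after 1 h by mobility-shift separation. Primary duplicate screen at 25 uM; hits retested in concentration series with a 50 uM maximum, relative to DMSO.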

[8] = target: Collagenase 3 (Homo sapiens) (UniProt P45452); assay: NVS_ENZ_hMMP13: NovaScreen (NVS) Enzymatic Assay for human Matrix Metalloproteinase-13 (MMP13) (AID 2283182)
How it was run: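 Recombinant MMP13 cleaving fluorescent substrate, cell-free, measured 1 h after dosing. Primary duplicate screen at 25 uM; actives tested in concentration-response up to 50 uM; loss of signal relative to DMSO.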

[9] = target: human NIMA (Never In Mitosis Gene A)-Related Kinase 2 (NEK2), NEK2 (gene 4751) (UniProt P51955); assay: NVS_ENZ_hNEK2: NovaScreen (NVS) Enzymatic Assay for human NIMA (Never In Mitosis Gene A)-Related Kinase 2 (NEK2) (AID 2283188)
How it was run: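 Compounds were first screened in duplicate at 25 uM, with actives followed up in concentration series. Recombinant NEK2 activity, cell-free, was read 1 h after dosing by fluorescence intensity after mobility-shift separation. Signal loss was scored against DMSO.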

[10] = target: human Matrix Metalloproteinase-3 (MMP3), MMP3 (gene 4314) (UniProt P08254); assay: NVS_ENZ_hMMP3: NovaScreen (NVS) Enzymatic Assay for human Matrix Metalloproteinase-3 (MMP3) (AID 2283185)
How it was run: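 Fluorescent substrate turnover by recombinant MMP3 read after 1 h, signal loss scored against DMSO. Compounds first run in duplicate at 25 uM single dose, then actives confirmed by concentration series.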

[11] = target: human c-Jun N-terminal Kinases (JNK2), MAPK9 (gene 5601) (UniProt P45984); assay: NVS_ENZ_hJNK2: NovaScreen (NVS) Enzymatic Assay for human c-Jun N-terminal Kinases (JNK2) (AID 2283171)
Sequence of human c-Jun N-terminal Kinases (JNK2), MAPK9 (gene 5601) (P45984 whole entry, looked up): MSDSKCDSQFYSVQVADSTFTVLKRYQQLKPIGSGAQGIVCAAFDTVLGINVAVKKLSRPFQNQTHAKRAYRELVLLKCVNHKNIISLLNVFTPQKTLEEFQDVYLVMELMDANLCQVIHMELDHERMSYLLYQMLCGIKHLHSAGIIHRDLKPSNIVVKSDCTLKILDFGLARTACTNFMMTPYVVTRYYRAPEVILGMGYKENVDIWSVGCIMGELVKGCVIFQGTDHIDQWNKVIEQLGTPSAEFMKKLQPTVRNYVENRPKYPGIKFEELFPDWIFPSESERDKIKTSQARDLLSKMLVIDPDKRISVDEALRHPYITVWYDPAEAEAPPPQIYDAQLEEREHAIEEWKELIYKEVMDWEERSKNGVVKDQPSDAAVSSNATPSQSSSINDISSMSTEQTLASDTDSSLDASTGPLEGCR
How it was run: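 Chemicals first tested in duplicate at 25 uM, then in singleton concentration series up to 50 uM, against extracted JNK2 enzyme. Activity loss read by fluorescence with mobility-shift separation 1 h post-dose; DMSO baseline.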

[12] = target: human Mitogen-Activated Protein Kinase 1 (MAPK 1), MAPK1 (gene 5594) (UniProt P28482); assay: NVS_ENZ_hMAPK1: NovaScreen (NVS) Enzymatic Assay for human Mitogen-Activated Protein Kinase 1 (MAPK 1) (AID 2283175)
Sequence of human Mitogen-Activated Protein Kinase 1 (MAPK 1), MAPK1 (gene 5594) (P28482 whole entry, looked up): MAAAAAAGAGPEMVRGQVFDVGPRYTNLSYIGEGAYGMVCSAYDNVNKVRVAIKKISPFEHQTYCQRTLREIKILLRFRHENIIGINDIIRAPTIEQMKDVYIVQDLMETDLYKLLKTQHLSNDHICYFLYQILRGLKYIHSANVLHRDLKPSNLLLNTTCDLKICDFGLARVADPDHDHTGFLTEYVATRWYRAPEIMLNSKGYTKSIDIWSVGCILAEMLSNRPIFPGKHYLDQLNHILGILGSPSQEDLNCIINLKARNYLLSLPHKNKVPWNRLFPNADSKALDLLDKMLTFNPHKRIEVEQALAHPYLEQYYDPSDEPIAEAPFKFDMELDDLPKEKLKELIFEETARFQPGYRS
How it was run: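 Cell-free recombinant human MAPK1 enzymatic assay, fluorescence/electrophoretic mobility shift read at 1 h; loss of signal vs DMSO. Primary screen in duplicate at 25 uM; actives (e.g. ≥30% inhibition) run as concentration-response up to 50 uM.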

[13] = target: human Matrix Metalloproteinase-1 (MMP1), MMP1 (gene 4312) (UniProt P03956); assay: NVS_ENZ_hMMP1: NovaScreen (NVS) Enzymatic Assay for human Matrix Metalloproteinase-1 (MMP1) (AID 2283181)
How it was run: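 Cell-free fluorescent substrate assay of human MMP1, read after 1 h. A single 25 uM duplicate screen was followed by concentration series to a maximum of 50 uM for actives meeting threshold; inhibition analysed against DMSO baseline.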

[14] = target: Histone deacetylase 3 (Homo sapiens) (UniProt O15379); assay: NVS_ENZ_hHDAC3: NovaScreen (NVS) Enzymatic Assay for human Histone Deacetylase 3 (HDAC3) (AID 2283163)
How it was run: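 Cell-free enzyme format: loss of fluorescent product after mobility-shift separation, 1 h incubation, recombinant human HDAC3. Single 25 uM duplicate screen first, then concentration series to a 50 uM top for hits; DMSO as baseline.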

[15] = target: Mitogen-activated protein kinase 3 (Homo sapiens) (UniProt P27361); assay: NVS_ENZ_hMAPK3: NovaScreen (NVS) Enzymatic Assay for human Mitogen-Activated Protein Kinase 3 (MAPK 3) (AID 2283177)
Sequence of Mitogen-activated protein kinase 3 (Homo sapiens) (P27361 whole entry, looked up): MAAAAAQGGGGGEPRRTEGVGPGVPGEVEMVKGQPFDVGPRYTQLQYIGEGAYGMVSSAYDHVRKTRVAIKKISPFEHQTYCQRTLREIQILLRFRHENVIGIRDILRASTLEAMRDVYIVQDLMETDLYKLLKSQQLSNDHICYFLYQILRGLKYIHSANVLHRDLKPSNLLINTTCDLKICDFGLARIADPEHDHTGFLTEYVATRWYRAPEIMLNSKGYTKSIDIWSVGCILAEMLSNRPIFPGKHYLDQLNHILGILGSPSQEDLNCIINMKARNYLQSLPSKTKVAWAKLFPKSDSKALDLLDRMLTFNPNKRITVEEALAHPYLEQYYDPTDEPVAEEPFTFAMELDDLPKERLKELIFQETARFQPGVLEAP
How it was run: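 Chemicals were first tested in duplicate at 25 uM, with hits re-run as concentration series (max 50 uM). Recombinant enzyme activity, measured 1 h post-dose in a cell-free format, was read by fluorescence/mobility shift relative to DMSO.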

[16] = target: human IkappaB Kinase alpha (IKKa), CHUK (gene 1147) (UniProt O15111); assay: NVS_ENZ_hIKKa: NovaScreen (NVS) Enzymatic Assay for human IkappaB Kinase alpha (IKKa) (AID 2283167)
Sequence of human IkappaB Kinase alpha (IKKa), CHUK (gene 1147) (O15111 whole entry, looked up): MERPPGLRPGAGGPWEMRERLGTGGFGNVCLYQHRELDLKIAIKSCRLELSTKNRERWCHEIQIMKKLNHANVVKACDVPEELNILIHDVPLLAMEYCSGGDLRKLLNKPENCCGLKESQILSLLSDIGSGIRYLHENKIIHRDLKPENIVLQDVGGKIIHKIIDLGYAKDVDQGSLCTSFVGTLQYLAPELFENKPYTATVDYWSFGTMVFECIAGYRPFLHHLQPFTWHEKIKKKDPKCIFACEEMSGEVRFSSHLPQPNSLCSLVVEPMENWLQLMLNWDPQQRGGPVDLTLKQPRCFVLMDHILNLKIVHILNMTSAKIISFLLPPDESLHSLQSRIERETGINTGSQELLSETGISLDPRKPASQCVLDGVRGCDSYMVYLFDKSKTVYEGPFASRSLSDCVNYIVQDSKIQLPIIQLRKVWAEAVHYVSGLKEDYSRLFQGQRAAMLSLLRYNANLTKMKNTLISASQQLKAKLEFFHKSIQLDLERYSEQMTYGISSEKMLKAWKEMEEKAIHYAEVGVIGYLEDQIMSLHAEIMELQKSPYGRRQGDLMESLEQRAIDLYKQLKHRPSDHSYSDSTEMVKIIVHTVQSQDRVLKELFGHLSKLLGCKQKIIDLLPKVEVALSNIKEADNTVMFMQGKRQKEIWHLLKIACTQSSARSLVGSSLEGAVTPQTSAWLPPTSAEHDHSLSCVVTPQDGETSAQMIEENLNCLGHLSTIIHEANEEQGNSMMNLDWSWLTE
How it was run: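 Compounds first run in duplicate at 25 uM, those meeting threshold (e.g. 30% inhibition) retested to maximum 50 uM. Enzyme activity of recombinant IKKa measured by fluorescence with electrophoretic mobility shift separation, 1 hour post-dosing, DMSO baseline.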

[17] = target: human Insulin Receptor (InsR), INSR (gene 3643) (UniProt P06213); assay: NVS_ENZ_hInsR: NovaScreen (NVS) Enzymatic Assay for human Insulin Receptor (InsR) (AID 2283168)
How it was run: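 Cell-free enzyme assay read 1 h post-dose by fluorescence after substrate/product mobility-shift separation. Duplicate 25 uM primary screen, then singleton concentration-response up to 50 uM for compounds passing threshold; loss of signal vs DMSO.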

[18] = target: human LYN Proto-Oncogene, Src family Tyrosine Kinase (LynA), LYN (gene 4067) (UniProt P07948); assay: NVS_ENZ_hLynA: NovaScreen (NVS) Enzymatic Assay for human LYN Proto-Oncogene, Src family Tyrosine Kinase (LynA) (AID 2283173)
How it was run: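 Recombinant kinase with fluorescent substrate; product separated from substrate by electrophoretic mobility shift and read 1 h after dosing. Duplicate screen at 25 uM, then concentration-response up to 50 uM; activity scored as signal loss against DMSO.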

[19] = target: human MET Proto-Oncogene, Receptor Tyrosine Kinase (MET), MET (gene 4233) (UniProt P08581); assay: NVS_ENZ_hMet: NovaScreen (NVS) Enzymatic Assay for human MET Proto-Oncogene, Receptor Tyrosine Kinase (MET) (AID 2283180)
How it was run: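 Hits from a 25 uM duplicate screen were retested in concentration series up to 50 uM. Enzyme activity was measured by fluorescence after electrophoretic separation of product from substrate, 1 h after compound addition, relative to DMSO.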

[20] = target: human p21 Activated Kinase 4 (PAK4), PAK4 (gene 10298) (UniProt O96013); assay: NVS_ENZ_hPAK4: NovaScreen (NVS) Enzymatic Assay for human p21 Activated Kinase 4 (PAK4) (AID 2283189)
How it was run: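 Extracted PAK4 enzyme activity read by fluorescence with mobility-shift separation 1 h after chemical addition. Duplicate single-concentration screen at 25 uM, DMSO as negative control.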

Structure (SMILES): Cc1c([N+](=O)[O-])cc2c(c1[N+](=O)[O-])C(C)(C)CC2(C)C
- AC50 [1]: 7.49 µM (active)

Structure (SMILES): CCCCc1ccccc1
- outcome [2]: inactive

Structure (SMILES): c1ccc(OP(Oc2ccccc2)Oc2ccccc2)cc1
- outcome [3]: inactive

Structure (SMILES): COP(=O)(O)OC
- AC50 [1]: 9.97 µM (active)

Structure (SMILES): CSC(C)(C)C=NO
- outcome [4]: inactive
- outcome [5]: inactive
- AC50 [6]: 7.52 µM (active)
- outcome [7]: inactive

Structure (SMILES): CC(Cc1ccc(OCC(=O)O)cc1)NCC(O)c1csc(C(F)(F)F)n1 (stereo unspecified)
- outcome [8]: inactive
- AC50 [6]: 2.3 µM (active)
- outcome [1]: inactive

Structure (SMILES): OCC1CO1 (stereo unspecified)
- outcome [3]: inactive

Structure (SMILES): CCOc1ccc(C(C)(C)COCc2cccc(Oc3ccccc3)c2)cc1
- outcome [5]: inactive
- AC50 [6]: 36 µM (active)
- outcome [9]: inactive

Structure (SMILES): CC1(C)CN=C(NN=C(/C=C/c2ccc(C(F)(F)F)cc2)/C=C/c2ccc(C(F)(F)F)cc2)NC1
- AC50 [4]: 13.6 µM (active)

Structure (SMILES): O=[N+]([O-])c1ccccc1
- outcome [4]: inactive
- outcome [10]: inactive

Structure (SMILES): CCC1(c2ccccc2)C(=O)N=C(O)NC1=O (stereo unspecified)
- AC50 [6]: 15.4 µM (active)
- outcome [1]: inactive

Structure (SMILES): O=P1(N(CCCl)CCCl)NCCCO1 (stereo unspecified)
- outcome [4]: inactive

Structure (SMILES): Cc1ccc(O)cc1C
- outcome [3]: inactive
- outcome [11]: inactive
- outcome [12]: inactive
- AC50 [13]: 4.79 µM (active)

Structure (SMILES): CCCCC(CC)COP(=O)(Oc1ccccc1)Oc1ccccc1 (stereo unspecified)
- AC50 [1]: 2.08 µM (active)

Structure (SMILES): CCNc1nc(Cl)nc(NC(C)(C)C)n1
- outcome [4]: inactive

Structure (SMILES): CCOS(=O)(=O)OCC
- outcome [14]: inactive
- outcome [3]: inactive

Structure (SMILES): Nc1cc2c3c(c1)C(c1ccccc1)=N[C@@H](NC(=O)c1cccnc1)C(=O)N3CC2
- outcome [15]: inactive

Structure (SMILES): CCCN(CCC)c1c([N+](=O)[O-])cc(C(C)C)cc1[N+](=O)[O-]
- AC50 [13]: 8.62 µM (active)

Structure (SMILES): Nc1ccc2ccccc2c1
- outcome [3]: inactive

Structure (SMILES): CCOP(=S)(OCC)SCSCC
- outcome [5]: inactive
- outcome [6]: inactive

Structure (SMILES): ClC(Cl)(Cl)c1ccccc1
- outcome [4]: inactive

Structure (SMILES): O=P(Oc1ccccc1)(Oc1ccccc1)Oc1ccccc1
- outcome [16]: inactive
- outcome [17]: inactive

Structure (SMILES): Cc1cccc(N)c1
- outcome [16]: inactive
- outcome [18]: inactive

Structure (SMILES): c1nc[nH]n1
- outcome [6]: inactive

Structure (SMILES): Nc1ccc(Cl)cc1
- outcome [1]: inactive

Structure (SMILES): CCC(C)(C)c1ccc(O)cc1
- outcome [3]: inactive

Structure (SMILES): CCCCN(CCCC)N=O
- outcome [4]: inactive
- outcome [5]: inactive

Structure (SMILES): O=P(OCC(Br)CBr)(OCC(Br)CBr)OCC(Br)CBr (stereo unspecified)
- AC50 [1]: 4.32 µM (active)

Structure (SMILES): ClC1=C(Cl)C2(Cl)C3C(Cl)C(Cl)CC3C1(Cl)C2(Cl)Cl (stereo unspecified)
- outcome [4]: inactive
- outcome [12]: inactive

Structure (SMILES): CCOC(=O)c1ccccc1C(=O)OCC
- outcome [3]: inactive

Structure (SMILES): CC(C)(C)c1ccc(O)cc1
- outcome [3]: inactive

Structure (SMILES): CC(C)(C)OOC(C)(C)C
- outcome [3]: inactive
- outcome [11]: inactive
- outcome [12]: inactive
- outcome [15]: inactive
- outcome [19]: inactive
- outcome [20]: inactive

Structure (SMILES): CCN(CC)c1ccccc1
- outcome [8]: inactive
